Measured values taken from PubChem BioAssay AID1159580 (chemical genetic matrix, 2015).
In all, about 5,500 compounds went through this assay and about 2,000 (36%) were called active. About 18% were inconclusive and are not listed. The list shows a part of the results. Values without a mark were called inactive. No stated cut-off is given here; in the data, active means normalized growth mostly below about 0.91 (no sharp cut-off); inconclusive means no clear call, values can overlap the other calls; inactive means mostly above about 0.92.

Experiment: chemical genetic growth profiling, strain panel (AID 1159580);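 further: tested at 20 µM; growth read once vehicle control cultures reached saturation at 30 °C; 1 = growth at the plate median or of vehicle wells; lower values mean less growth of the strain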
Conditions: growth OD

O=C(/C=C/c1ccccc1)c1ccc(O)cc1
normalized growth (S. cerevisiae deletion strains, locus YJR075W, strain HOC1, active compounds read low): 0.681 (active) | normalized growth (S. cerevisiae deletion strains, locus YKL009W, strain mrt4, active compounds read low): 0.829 (active) | normalized growth (S. cerevisiae deletion strains, locus YKL068W, active compounds read low): 0.912 (active) | normalized growth (S. cerevisiae deletion strains, locus YKL085W, strain MDH1 (second series), active compounds read low): 0.923 (active) | normalized growth (S. cerevisiae deletion strains, locus YKL085W, strain MDH1, active compounds read low): 0.923 (active) | normalized growth (S. cerevisiae deletion strains, locus YKL160W, strain elf1, active compounds read low): 0.144 (active) | normalized growth (S. cerevisiae deletion strains, locus YKR001C, strain vps1, active compounds read low): 0.299 (active) | normalized growth (S. cerevisiae deletion strains, locus YKR026C, strain gcn3, active compounds read low): 0.292 (active) | normalized growth (S. cerevisiae deletion strains, locus YKR091W, strain srl3, active compounds read low): 0.509 (active) | normalized growth (S. cerevisiae deletion strains, locus YLL001W, strain dnm1, active compounds read low): 0.366 (active) | normalized growth (S. cerevisiae deletion strains, locus YLL026W, active compounds read low): 0.173 (active) | normalized growth (S. cerevisiae deletion strains, locus YLL041C, strain sdh2, active compounds read low): 0.218 (active) | normalized growth (S. cerevisiae deletion strains, locus YLR027C, strain aat2, active compounds read low): 0.0836 (active) | normalized growth (S. cerevisiae deletion strains, locus YLR039C, strain RIC1, active compounds read low): 0.202 (active) | normalized growth (S. cerevisiae deletion strains, locus YLR058C, strain SHM2, active compounds read low): 0.765 (active) | normalized growth (S. cerevisiae deletion strains, locus YLR102C, strain apc9, active compounds read low): 0.922 (active) | normalized growth (S. cerevisiae deletion strains, locus YLR113W, strain HOG1, active compounds read low): 0.964 | normalized growth (S. cerevisiae deletion strains, locus YLR221C, strain rsa3, active compounds read low): 0.0804 (active) | normalized growth (S. cerevisiae deletion strains, locus YLR258W, strain gsy2, active compounds read low): 0.237 (active) | normalized growth (S. cerevisiae deletion strains, locus YLR262C, strain YPT6 (second series), active compounds read low): 0.17 (active) | normalized growth (S. cerevisiae deletion strains, locus YLR262C, strain YPT6, active compounds read low): 0.248 (active) | normalized growth (S. cerevisiae deletion strains, locus YLR268W, strain sec22, active compounds read low): 0.723 (active) | normalized growth (S. cerevisiae deletion strains, locus YLR320W, strain mms22, active compounds read low): 0.0946 (active) | normalized growth (S. cerevisiae deletion strains, locus YLR330W, strain CHS5, active compounds read low): 0.59 (active) | normalized growth (S. cerevisiae deletion strains, locus YLR342W, strain FKS1 (second series), active compounds read low): 0.569 (active) | normalized growth (S. cerevisiae deletion strains, locus YLR342W, strain FKS1, active compounds read low): 0.193 (active) | normalized growth (S. cerevisiae deletion strains, locus YLR357W, strain rsc2, active compounds read low): 0.46 (active) | normalized growth (S. cerevisiae deletion strains, locus YLR370C, strain arc18, active compounds read low): 0.447 (active) | normalized growth (S. cerevisiae deletion strains, locus YLR371W, strain rom2, active compounds read low): 0.714 (active) | normalized growth (S. cerevisiae deletion strains, locus YLR384C, strain iki3, active compounds read low): 0.462 (active) | normalized growth (S. cerevisiae deletion strains, locus YLR418C, strain cdc73, active compounds read low): 0.301 (active) | normalized growth (S. cerevisiae deletion strains, locus YML016C, strain PPZ1, active compounds read low): 0.896 (active) | normalized growth (S. cerevisiae deletion strains, locus YML032C, strain rad52, active compounds read low): 0.814 (active) | normalized growth (S. cerevisiae deletion strains, locus YML120C, strain ndi1, active compounds read low): 0.0894 (active) | normalized growth (S. cerevisiae deletion strains, locus YML124C, strain tub3, active compounds read low): 0.913 (active) | normalized growth (S. cerevisiae deletion strains, locus YMR058W, strain fet3, active compounds read low): 0.0951 (active) | normalized growth (S. cerevisiae deletion strains, locus YMR078C, strain ctf18, active compounds read low): 0.676 (active) | normalized growth (S. cerevisiae deletion strains, locus YMR125W, strain sto1, active compounds read low): 0.101 (active) | normalized growth (S. cerevisiae deletion strains, locus YMR129W, active compounds read low): 0.222 (active) | normalized growth (S. cerevisiae deletion strains, locus YMR205C, strain PFK2, active compounds read low): 0.124 (active) | normalized growth (S. cerevisiae deletion strains, locus YMR223W, strain ubp8, active compounds read low): 0.852 (active) | normalized growth (S. cerevisiae deletion strains, locus YMR231W, strain pep5, active compounds read low): 0.512 (active) | normalized growth (S. cerevisiae deletion strains, locus YMR263W, strain SAP30, active compounds read low): 0.798 (active) | normalized growth (S. cerevisiae deletion strains, locus YMR307W, strain GAS1, active compounds read low): 0.401 (active) | normalized growth (S. cerevisiae deletion strains, locus YNL067W, strain RPL9B, active compounds read low): 0.719 (active) | normalized growth (S. cerevisiae deletion strains, locus YNL071W, strain lat1, active compounds read low): 0.0619 (active) | normalized growth (S. cerevisiae deletion strains, locus YNL128W, strain TEP1, active compounds read low): 0.734 (active) | normalized growth (S. cerevisiae deletion strains, locus YNL153C, strain GIM3, active compounds read low): 0.492 (active) | normalized growth (S. cerevisiae deletion strains, locus YNL183C, strain NPR1, active compounds read low): 0.901 | normalized growth (S. cerevisiae deletion strains, locus YNL209W, strain ssb2, active compounds read low): 0.593 (active) | normalized growth (S. cerevisiae deletion strains, locus YNL233W, strain BNI4, active compounds read low): 0.621 (active) | normalized growth (S. cerevisiae deletion strains, locus YNL248C, strain rpa49, active compounds read low): 0.0935 (active) | normalized growth (S. cerevisiae deletion strains, locus YNL250W, strain rad50, active compounds read low): 0.924 | normalized growth (S. cerevisiae deletion strains, locus YNL271C, strain bni1, active compounds read low): 0.878 (active) | normalized growth (S. cerevisiae deletion strains, locus YNL298W, strain CLA4, active compounds read low): 0.824 (active) | normalized growth (S. cerevisiae deletion strains, locus YNL307C, strain MCK1, active compounds read low): 0.162 (active) | normalized growth (S. cerevisiae deletion strains, locus YNL322C, strain KRE1 (second series), active compounds read low): 0.231 (active) | normalized growth (S. cerevisiae deletion strains, locus YNL322C, strain KRE1, active compounds read low): 0.77 (active) | normalized growth (S. cerevisiae deletion strains, locus YNR049C, strain mso1, active compounds read low): 0.454 (active) | normalized growth (S. cerevisiae deletion strains, locus YNR052C, strain pop2, active compounds read low): 0.866 (active) | normalized growth (S. cerevisiae deletion strains, locus YOL006C, strain TOP1, active compounds read low): 0.347 (active) | normalized growth (S. cerevisiae deletion strains, locus YOL012C, strain htz1): 0.327 | normalized growth (S. cerevisiae deletion strains, locus YOL147C, strain pex11, active compounds read low): 0.706 (active) | normalized growth (S. cerevisiae deletion strains, locus YOR001W, strain rrp6, active compounds read low): 0.189 (active) | normalized growth (S. cerevisiae deletion strains, locus YOR061W, strain CKA2, active compounds read low): 0.877 (active) | normalized growth (S. cerevisiae deletion strains, locus YOR069W, strain VPS5, active compounds read low): 0.827 (active) | normalized growth (S. cerevisiae deletion strains, locus YOR070C, strain gyp1, active compounds read low): 0.26 (active) | normalized growth (S. cerevisiae deletion strains, locus YOR080W, strain dia2, active compounds read low): 0.514 (active) | normalized growth (S. cerevisiae deletion strains, locus YOR083W, strain WHI5, active compounds read low): 0.312 (active) | normalized growth (S. cerevisiae deletion strains, locus YOR106W, strain vam3, active compounds read low): 0.241 (active) | normalized growth (S. cerevisiae deletion strains, locus YOR136W, strain idh2, active compounds read low): 0.914 (active) | normalized growth (S. cerevisiae deletion strains, locus YOR144C, strain elg1, active compounds read low): 0.88 (active) | normalized growth (S. cerevisiae deletion strains, locus YOR184W, strain ser1, active compounds read low): 0.459 (active) | normalized growth (S. cerevisiae deletion strains, locus YOR231W, strain MKK1, active compounds read low): 0.948 | normalized growth (S. cerevisiae deletion strains, locus YOR265W, strain rbl2, active compounds read low): 0.295 (active) | normalized growth (S. cerevisiae deletion strains, locus YOR270C, strain vph1, active compounds read low): 0.143 (active) | normalized growth (S. cerevisiae deletion strains, locus YOR290C, strain snf2, active compounds read low): 0.14 (active) | normalized growth (S. cerevisiae deletion strains, locus YOR316C, strain cot1, active compounds read low): 0.917 (active) | normalized growth (S. cerevisiae deletion strains, locus YPL051W, strain arl3, active compounds read low): 0.213 (active) | normalized growth (S. cerevisiae deletion strains, locus YPL055C, strain LGE1, active compounds read low): 0.558 (active) | normalized growth (S. cerevisiae deletion strains, locus YPL078C, strain atp4, active compounds read low): 0.209 (active) | normalized growth (S. cerevisiae deletion strains, locus YPL106C, strain sse1, active compounds read low): 0.503 (active) | normalized growth (S. cerevisiae deletion strains, locus YPL240C, strain hsp82, active compounds read low): 0.149 (active) | normalized growth (S. cerevisiae deletion strains, locus YPL241C, strain CIN2, active compounds read low): 0.763 (active) | normalized growth (S. cerevisiae deletion strains, locus YPL256C, strain CLN2, active compounds read low): 0.978 | normalized growth (S. cerevisiae deletion strains, locus YPR119W, strain clb2, active compounds read low): 0.905 (active) | normalized growth (S. cerevisiae deletion strains, locus YPR141C, strain kar3, active compounds read low): 0.907 (active) | normalized growth (S. cerevisiae deletion strains, locus YPR163C, strain tif3, active compounds read low): 0.369 (active) | normalized growth (S. cerevisiae deletion strains, locus YPR167C, strain met16, active compounds read low): 0.898 (active) | normalized growth (S. cerevisiae deletion strains, strain wtn01, active compounds read low): 0.78 (active) | normalized growth (S. cerevisiae strains, strain wild type, active compounds read low): 0.518 (active)
